Measurements as given in PubChem BioAssay (Tox21).
Unmarked numbers belong to inactive results. Records with an inconclusive call do not appear. A call without a number means that no potency is given here. The source made the active and inactive calls. Unless noted, calls come from the whole dose curve.

Columns and labels:
[1] = Nuclear factor erythroid 2-related factor 2/antioxidant responsive element (Nrf2/ARE) small molecule agonists: qHTS cell viability counter screen in human keratinocytes (AID 1919968; active = well fitted curve in the direction sought with a large enough effect in the repeat runs; an effect the other way counts as inactive or inconclusive; note: nearly all actives have a fitted effect of over 55% in size)
Outline: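 Fluorescence read-out from CellTiter-Fluor after 1 h at 37 C. Wells held HaCaT-derived ARE-luciferase reporter cells (1,500/well) treated 23 h with DMSO-dissolved compounds. Run in the same wells as the luciferase agonist read.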

[2] = Nuclear factor erythroid 2-related factor 2/antioxidant responsive element (Nrf2/ARE) small molecule agonists: luciferase reporter gene qHTS assay in human keratinocytes (AID 1919969); note: nearly all actives have a fitted effect of over 35% in size
[3] = biological target: Gonadotropin-releasing hormone receptor (Homo sapiens) (UniProt P30968); test: Human gonadotropin-releasing hormone receptor (GnRHR) small molecule agonists, calcium flux assay in GnRHR-HEK293 cells (AID 1920063); note: nearly all actives have a fitted effect of over 35% in size
Sequence of Gonadotropin-releasing hormone receptor (Homo sapiens) (P30968 whole entry, looked up): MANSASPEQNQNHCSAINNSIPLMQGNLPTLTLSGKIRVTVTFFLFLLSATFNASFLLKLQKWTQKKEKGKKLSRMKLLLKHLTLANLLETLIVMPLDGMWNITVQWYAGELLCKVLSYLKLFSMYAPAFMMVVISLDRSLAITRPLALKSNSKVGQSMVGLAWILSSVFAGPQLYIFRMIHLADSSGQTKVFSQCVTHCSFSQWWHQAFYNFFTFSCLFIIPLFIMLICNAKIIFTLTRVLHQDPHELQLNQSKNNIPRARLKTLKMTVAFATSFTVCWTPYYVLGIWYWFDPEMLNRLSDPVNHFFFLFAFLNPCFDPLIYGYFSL
Outline: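 Calcium-dye fluorescence, Ex/Em=480/540, recorded every 1 sec over 3 min after compound addition to GnRHR-HEK293 cells. Cells had been seeded 18 hours earlier and dye-loaded for 1 hour at 37 C. Fifteen concentrations, triplicates.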

[4] = biological target: KiSS-1 receptor (Homo sapiens) (UniProt Q969F8); test: Human kisspeptin (KISS1R) small molecule agonists, calcium flux assay in KISS1R-HEK293 cells (AID 1920064; active = well fitted curve in the direction sought with a large enough effect in the repeat runs; an effect the other way counts as inactive or inconclusive)
Sequence of KiSS-1 receptor (Homo sapiens) (Q969F8 whole entry, looked up): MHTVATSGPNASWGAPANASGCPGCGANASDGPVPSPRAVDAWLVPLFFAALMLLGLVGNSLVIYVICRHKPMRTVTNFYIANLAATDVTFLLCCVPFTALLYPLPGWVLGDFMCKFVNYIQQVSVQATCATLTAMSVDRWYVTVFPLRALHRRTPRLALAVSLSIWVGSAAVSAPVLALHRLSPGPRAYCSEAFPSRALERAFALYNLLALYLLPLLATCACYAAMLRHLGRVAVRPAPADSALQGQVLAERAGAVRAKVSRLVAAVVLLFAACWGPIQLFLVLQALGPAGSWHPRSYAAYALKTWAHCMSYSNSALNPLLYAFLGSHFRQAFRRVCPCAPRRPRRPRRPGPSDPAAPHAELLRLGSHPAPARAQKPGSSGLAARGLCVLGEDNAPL
Outline: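 Calcium flux read-out: kinetic fluorescence at Ex/Em=480/540, 1 s intervals over 3 min, after pin-tool compound addition to dye-loaded KISS1R-HEK293 cells. Fifteen concentrations, triplicates.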

[5] = p53 small molecule agonists, cell-based qHTS assay with human liver microsomes: qHTS cell viability counter screen (AID 1963579); note: nearly all actives have a fitted effect of over 45% in size
Outline: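 p53RE-bla cells, 4,000/well, dosed 5 hours after plating, with human liver microsomes (0.5 mg/mL final) plus NADPH (0.5 mg/mL final), 16 hours at 37 C. Viability read as CellTiter-Glo luminescence after 30 min at room temperature.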

[6] = p53 small molecule agonists, cell-based qHTS assay with rat liver microsomes: qHTS cell viability counter screen (AID 1963580); note: nearly all actives have a fitted effect of over 45% in size
Outline: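 After the beta-lactamase ratio was read, CellTiter-Glo was added to the same wells and luminescence measured at 30 min; cells had been treated 16 h at 37 C with compounds, rat liver microsomes and NADPH (0.5 mg/mL final each).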

[7] = p53 small molecule agonists, cell-based qHTS assay: qHTS cell viability counter screen (AID 1963581); note: nearly all actives have a fitted effect of over 45% in size; note: potency is the fitted concentration of half-maximal effect
Outline: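 Cytotoxicity read-out: ATP-based luminescence (CellTiter-Glo, 30 min RT) measured in the same wells as the p53 reporter assay, HCT-116 p53RE-bla cells, 16 h compound exposure at 37 C.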

[8] = biological target: Muscarinic acetylcholine receptor M1 (Homo sapiens) (UniProt P11229); test: Cholinergic receptor muscarinic 1 (CHRM1) small molecule agonists, cell-based qHTS assay (AID 1963589); note: nearly all actives have a fitted effect of over 35% in size
Sequence of Muscarinic acetylcholine receptor M1 (Homo sapiens) (P11229 whole entry, looked up): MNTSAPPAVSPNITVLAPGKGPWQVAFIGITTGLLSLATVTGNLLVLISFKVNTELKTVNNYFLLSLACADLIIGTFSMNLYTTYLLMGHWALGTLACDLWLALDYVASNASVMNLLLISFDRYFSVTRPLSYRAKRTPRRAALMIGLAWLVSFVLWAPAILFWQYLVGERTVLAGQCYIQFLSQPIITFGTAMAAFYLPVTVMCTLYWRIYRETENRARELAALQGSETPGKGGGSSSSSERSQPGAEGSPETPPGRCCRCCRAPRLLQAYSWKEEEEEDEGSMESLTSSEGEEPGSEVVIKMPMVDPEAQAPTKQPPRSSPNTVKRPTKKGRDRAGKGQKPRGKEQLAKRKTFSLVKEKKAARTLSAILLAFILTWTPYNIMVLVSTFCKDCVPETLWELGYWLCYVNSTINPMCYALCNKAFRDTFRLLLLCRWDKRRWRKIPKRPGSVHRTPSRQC
Outline: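 Calcium flux read-out: kinetic fluorescence at 1 sec intervals after pin-tool compound addition to dye-loaded CHRM1-CHO cells (human M1). Agonist mode; 15 concentrations tested in triplicate independent runs.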

[9] = cAMP Responsive Elements (CRE) small molecule agonists, cell-based qHTS assay (AID 1963590)
Outline: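 Beta-lactamase reporter readout: LiveBLAzer B/G FRET substrate, 2 h at room temperature, added after 3 h compound treatment of CRE-bla HEK 293T cells at 37 C/5% CO2.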

[10] = cAMP Responsive Elements (CRE) small molecule antagonists, cell-based qHTS assay (AID 1963591; active = well fitted inhibition curve with a large enough effect in the signal ratio in the repeat runs, not every such curve was filed as active; the % refers to the signal ratio)
Outline: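 HEK293T CRE-bla; 18 h preincubation; compound pin-transfer; NKH477 0.25 uM final, 3 h, 37 C; LiveBLAzer FRET substrate 2 h RT.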

[11] = biological target: Beta-2 adrenergic receptor (Homo sapiens) (UniProt P07550); test: Adrenergic beta2 receptor (ADRB2) small molecule antagonists, cell-based qHTS assay (AID 1963592); note: series mostly up to about 92 µM; nearly all actives have a fitted effect of over 50% in size
Sequence of Beta-2 adrenergic receptor (Homo sapiens) (P07550 whole entry, looked up): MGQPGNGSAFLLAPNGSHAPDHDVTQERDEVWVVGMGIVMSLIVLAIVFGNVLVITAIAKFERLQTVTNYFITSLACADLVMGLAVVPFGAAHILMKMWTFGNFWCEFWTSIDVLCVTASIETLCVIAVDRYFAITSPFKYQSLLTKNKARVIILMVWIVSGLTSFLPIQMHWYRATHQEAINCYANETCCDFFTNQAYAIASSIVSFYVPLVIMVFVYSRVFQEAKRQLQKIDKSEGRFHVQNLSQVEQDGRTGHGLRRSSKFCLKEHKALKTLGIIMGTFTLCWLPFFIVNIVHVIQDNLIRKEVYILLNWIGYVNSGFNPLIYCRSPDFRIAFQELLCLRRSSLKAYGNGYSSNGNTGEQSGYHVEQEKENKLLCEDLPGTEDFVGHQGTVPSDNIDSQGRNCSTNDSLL
Outline: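 Assay format: CHO-ADRB2 cells, 18-20hr seeding at 37C/5% CO2, then compound plus 1nM isoproterenol agonist mix for 0.5hr RT. Homogeneous time-resolved fluorescence cAMP detection after 1hr, expressed as 665/615 nm ratio.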

[12] = biological target: Beta-2 adrenergic receptor (Homo sapiens) (UniProt P07550); test: Adrenergic beta2 receptor (ADRB2) small molecule agonists, cell-based qHTS assay (AID 1963593);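 note: CHO cells stably overexpressing human ADRB2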
Outline: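 CHO cells stably over-expressing ADRB2 were plated overnight at 37C, then dosed with compounds plus a stimulation mix containing 100uM IBMX and 25uM Ro-20-1724 for 0.5hr at room temperature. cAMP was measured by HTRF competition, 1hr.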

[13] = biological target: D(2) dopamine receptor (Homo sapiens) (UniProt P14416); test: Dopamine D2 receptor (DRD2) small molecule agonists, cell-based qHTS assay (AID 1963594); note: nearly all actives have a fitted effect of over 35% in size
Sequence of D(2) dopamine receptor (Homo sapiens) (P14416 whole entry, looked up): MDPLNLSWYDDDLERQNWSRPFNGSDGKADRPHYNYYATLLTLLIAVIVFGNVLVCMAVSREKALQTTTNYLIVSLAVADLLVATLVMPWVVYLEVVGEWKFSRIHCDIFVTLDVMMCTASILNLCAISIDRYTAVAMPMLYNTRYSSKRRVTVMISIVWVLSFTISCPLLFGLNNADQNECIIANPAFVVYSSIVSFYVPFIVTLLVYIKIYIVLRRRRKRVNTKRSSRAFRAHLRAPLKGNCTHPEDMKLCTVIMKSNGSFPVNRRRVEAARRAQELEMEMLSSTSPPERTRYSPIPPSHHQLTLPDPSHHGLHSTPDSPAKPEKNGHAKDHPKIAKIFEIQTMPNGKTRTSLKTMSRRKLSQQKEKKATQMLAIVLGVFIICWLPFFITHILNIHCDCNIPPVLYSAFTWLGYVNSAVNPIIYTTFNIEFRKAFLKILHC
Outline: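 HEK293 cells stably expressing human DRD2, pre-treated with PDE inhibitor Ro20-1724 (0.1 mM final) and compound 10 min at room temperature, then stimulated with NKH477 (200nM […]) for 30 min. cAMP read by HTRF (665/620 nm).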

[14] = biological target: D(2) dopamine receptor (Homo sapiens) (UniProt P14416); test: Dopamine D2 receptor (DRD2) small molecule antagonists, cell-based qHTS assay (AID 1963595; active = well fitted inhibition curve with a large enough effect in the signal ratio in the repeat runs, with a control signal flat; the % refers to the signal ratio)
Outline: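 HEK293 cells stably expressing DRD2, preincubated with 0.1 mM Ro20-1724 and compounds 10 min, were stimulated with 200 nM NKH477 plus 12 nM quinpirole for 30 min at room temperature; cAMP measured by HTRF (665/620 nm).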

[15] = p53 small molecule agonists, cell-based qHTS assay with rat liver microsomes (AID 1963578)
Outline: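 p53RE-bla cells, 4,000/well, pre-incubated 5 h, then given compounds plus rat liver microsomes (0.5 mg/mL final) and NADPH (0.5 mg/mL final). Incubation 16 h at 37 C; beta-lactamase reporter read by LiveBLAzer fluorescence after 2 h at room temperature.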

[16] = biological target: 5-hydroxytryptamine receptor 2A (Homo sapiens) (UniProt P28223); test: 5-hydroxytryptamine receptor 2A (HTR2A) small molecule antagonists, cell-based qHTS assay (AID 1963586); note: nearly all actives have a fitted effect of over 45% in size; note: potency is the fitted concentration of half-maximal effect
Sequence of 5-hydroxytryptamine receptor 2A (Homo sapiens) (P28223 whole entry, looked up): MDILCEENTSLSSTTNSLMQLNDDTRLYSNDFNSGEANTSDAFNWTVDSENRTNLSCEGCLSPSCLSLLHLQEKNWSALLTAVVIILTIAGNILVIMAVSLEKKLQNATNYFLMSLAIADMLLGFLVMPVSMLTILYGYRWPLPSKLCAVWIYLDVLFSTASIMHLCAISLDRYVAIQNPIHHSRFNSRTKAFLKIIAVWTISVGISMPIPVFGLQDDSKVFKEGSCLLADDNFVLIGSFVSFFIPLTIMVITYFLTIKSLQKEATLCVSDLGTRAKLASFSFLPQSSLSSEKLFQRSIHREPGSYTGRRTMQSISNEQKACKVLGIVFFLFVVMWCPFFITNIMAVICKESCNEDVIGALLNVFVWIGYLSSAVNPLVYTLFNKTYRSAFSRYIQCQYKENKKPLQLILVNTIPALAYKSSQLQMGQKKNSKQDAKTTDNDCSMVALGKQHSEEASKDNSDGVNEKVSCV
Outline: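 CHO cells stably expressing human HTR2A were plated for 18 h at 37 C, then loaded with calcium dye for 1 h. Compounds were preincubated 5 min at room temperature before DOI (4 nM solution) was added. Kinetic fluorescence was read for 3 min.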

[17] = biological target: 5-hydroxytryptamine receptor 2A (Homo sapiens) (UniProt P28223); test: 5-hydroxytryptamine receptor 2A (HTR2A) small molecule agonists, cell-based qHTS assay (AID 1963587); note: nearly all actives have a fitted effect of over 30% in size
Outline: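 CHO cells stably expressing human HTR2A, plated 18 h, loaded with calcium dye 1 h at 37 C. Agonist mode: compounds added and intracellular calcium fluorescence recorded kinetically for 2 min at 1 sec intervals.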

[18] = biological target: Muscarinic acetylcholine receptor M1 (Homo sapiens) (UniProt P11229); test: Cholinergic receptor muscarinic 1 (CHRM1) small molecule antagonists, cell-based qHTS assay (AID 1963588); note: nearly all actives have a fitted effect of over 40% in size; note: potency is the fitted concentration of half-maximal effect
Outline: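 Compounds were tested at 15 concentrations in three independent runs. Dye-loaded CHRM1-CHO cells were exposed 5 min at room temperature before stimulation by acetylcholine added at 50nM. Intracellular calcium was read kinetically on FDSS for 3 min.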

[19] = p53 small molecule agonists, cell-based qHTS assay (AID 1963582; active = well fitted activation curve with a large enough effect in the signal ratio in the repeat runs, not every such curve was filed as active; the % refers to the signal ratio)
Outline: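 Fluorescence intensity read-out of a beta-lactamase reporter under a p53 response element. Cells were exposed to DMSO-dissolved compounds for 16 h at 37 C, then developed with FRET substrate for 2 h at RT.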

[20] = G protein-coupled receptor (GPCR) small molecule agonists, calcium flux assay: HEK293 wild type cell line counter screen (AID 1920065)
Outline: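 Agonist mode; 18 h seeding at 37 C, 1 h dye load at 37 C; compounds pinned from DMSO, ATP as positive control; kinetic fluorescence 480/540 nm, 3 min, 1 s reads; 15 concentrations, triplicate.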

SMILES	Potency [1]	Potency [2]	Potency [3]	Potency [4]	Potency [5]	Potency [6]	Potency [7]	Potency [8]	Potency [9]	Potency [10]	Potency [11]	Potency [12]	Potency [13]	Potency [14]	Potency [15]	Potency [16]	Potency [17]	Potency [18]	Potency [19]	Potency [20]
CCOCN(C(=O)CS(=O)(=O)O)c1c(C)cccc1CC	inactive	inactive	inactive	inactive	inactive	inactive	inactive	inactive	inactive	inactive	inactive	inactive	inactive	inactive	–	–	–	–	–	–
COc1cccc(N(C)C(=S)Oc2ccc3c(c2)CCCC3)n1	inactive	inactive	inactive	inactive	–	inactive	–	inactive	inactive	inactive	inactive	–	inactive	inactive	inactive	5.79 µM (active)	inactive	inactive	–	–
C=Cc1ccc(C(C)(C)C)cc1	inactive	inactive	inactive	inactive	inactive	inactive	inactive	inactive	inactive	inactive	inactive	inactive	inactive	inactive	–	inactive	inactive	inactive	–	–
O=C(O)COC(=O)Cc1ccccc1Nc1c(Cl)cccc1Cl	inactive	inactive	inactive	inactive	inactive	inactive	inactive	–	inactive	inactive	inactive	inactive	inactive	inactive	inactive	–	–	–	inactive	–
CC/C=C\CCCCCCCCCCOC(C)=O	inactive	inactive	inactive	inactive	inactive	–	inactive	inactive	inactive	inactive	inactive	–	inactive	inactive	–	inactive	inactive	inactive	–	–
Cc1ccc(Nc2c(F)cccc2Cl)c(CC(=O)O)c1	inactive	inactive	inactive	inactive	–	inactive	inactive	inactive	inactive	inactive	inactive	–	inactive	inactive	–	inactive	inactive	inactive	–	–
NCCCC(N)(C(=O)O)C(F)F (stereo not given)	inactive	inactive	inactive	inactive	inactive	inactive	inactive	inactive	inactive	–	inactive	inactive	inactive	inactive	–	inactive	inactive	0.163 µM (active)	–	–
O=C(Nc1ccccc1)OCC(CN1CCCCC1)OC(=O)Nc1ccccc1 (stereo not given)	inactive	inactive	inactive	inactive	inactive	inactive	12.6 µM (active)	inactive	inactive	inactive	inactive	–	inactive	–	–	inactive	–	inactive	–	–
OCC1CC=CCC1 (stereo not given)	inactive	inactive	inactive	inactive	inactive	inactive	inactive	inactive	inactive	inactive	–	inactive	inactive	inactive	–	inactive	inactive	–	–	–
CNC1CCCN(c2c(F)cc3c(=O)c(C(=O)O)cn(C4CC4)c3c2OC)C1 (stereo not given)	inactive	inactive	inactive	–	inactive	inactive	inactive	inactive	inactive	inactive	inactive	–	–	inactive	–	inactive	inactive	inactive	–	inactive
CC(C)Nc1ccc(NC(C)C)c2c1C(=O)c1ccccc1C2=O	inactive	inactive	inactive	–	inactive	inactive	–	–	inactive	inactive	inactive	inactive	–	inactive	inactive	inactive	inactive	inactive	inactive	inactive
CC(C)N1C(=O)c2ccccc2C1=O	inactive	inactive	inactive	–	inactive	inactive	inactive	inactive	inactive	–	inactive	inactive	inactive	inactive	inactive	inactive	inactive	inactive	inactive	inactive
